Measurements as given in PubChem BioAssay (NCATS).
Inconclusive results are not listed. The source made the active and inactive calls. Calls come from the whole dose curve; as a rule, active = well fitted inhibition curve with a large enough effect; inconclusive = small, poorly fitted or top-dose-only effect; inactive = flat fitted curve, though single readings scatter.

Columns and labels:
Assay in all cases: qHTS profiling for inhibitors of Plasmodium falciparum proliferation (AID 504749); note: nearly all actives have a fitted effect of over 60% in size
Settings in all cases: P. falciparum in erythrocytes, SYBR Green DNA, 72 h; series mostly up to 28.7 µM
C2A = test system: C2A
Outline: (§1)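 SYBR Green fluorescence (ex 485 nm, em 535 nm) reports parasite DNA after 72 h compound exposure of infected red cells at 0.3% parasitemia, 2.5% hematocrit; signal normalized to 0.29 uM artemisinin and vehicle wells.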

CP185 = test system: CP185
Outline: as §1

CP191 = test system: CP191
Outline: as §1

CP194 = test system: CP194
Outline: as §1

CP201 = test system: CP201
Outline: as §1

CP203 = test system: CP203
Outline: as §1

CP211 = test system: CP211
Outline: as §1

CP215 = test system: CP215
Outline: as §1

CP217 = test system: CP217
Outline: as §1

CP192 = test system: CP192
Outline: as §1

Measured: Potency
Potency is the fitted concentration of half-maximal effect.

C#C[C@]1(OC(C)=O)CC[C@H]2[C@@H]3CCC4=C[C@@H](OC(C)=O)CC[C@@H]4[C@H]3CC[C@@]21C
not listed: CP192
inactive: all other assays above

O=C(Nc1ccc(Oc2ccc(Cl)cc2)c(Cl)c1)c1cc(I)cc(I)c1O
active: CP217 0.158 µM
not listed: CP191 | CP203 | CP215
inactive: all other assays above

COc1c(C)c2c(c(O)c1C/C=C(\C)CCC(=O)O)C(=O)OC2
active: C2A 2.82 µM | CP185 3.16 µM | CP191 2.82 µM | CP194 4.55 µM | CP201 5.73 µM | CP203 3.22 µM | CP211 4.55 µM | CP215 3.22 µM | CP217 2.51 µM

CC/C(=C(/CC)c1ccc(O)cc1)c1ccc(O)cc1
not listed: CP191
inactive: all other assays above

CC(Cc1cccc(C(F)(F)F)c1)NCCOC(=O)c1ccccc1 (stereo unspecified)
not listed: CP194 | CP203
inactive: all other assays above

Cc1cc(N)c2cc(NC(=O)Nc3ccc4nc(C)cc(N)c4c3)ccc2n1
active: C2A 10 µM | CP185 11.2 µM | CP191 0.631 µM | CP192 3.79 µM | CP203 5.36 µM | CP211 3.79 µM | CP217 8.91 µM

CCOc1ccc(Cc2nccc3cc(OCC)c(OCC)cc23)cc1OCC
inactive: C2A | CP185 | CP192

COc1cccc(CCc2ccccc2OCC(CN(C)C)OC(=O)CCC(=O)O)c1 (stereo unspecified)
active: C2A 10 µM | CP185 8.91 µM | CP192 16.9 µM | CP194 4.78 µM | CP203 3.38 µM | CP211 7.57 µM | CP215 8.49 µM | CP217 7.94 µM

C[C@@H]1CN(CCCn2c3ccccc3c3ccccc32)C[C@H](C)N1
active: C2A 11.2 µM | CP191 7.08 µM
inactive: CP192

CN1CCC(=C2c3ccccc3Sc3ccccc32)CC1
active: C2A 11.2 µM | CP185 8.91 µM | CP194 10.7 µM | CP203 3.79 µM | CP211 13.5 µM | CP215 9.53 µM | CP217 11.2 µM

Cc1c(C(N)=O)cc([N+](=O)[O-])cc1[N+](=O)[O-]
not listed: CP192
inactive: all other assays above

CNCCC(Oc1ccccc1C)c1ccccc1 (stereo unspecified)
inactive: C2A | CP185 | CP191 | CP192 | CP201 | CP211

CCN(CC)CCOC(=O)C(c1ccccc1)C1CCCCC1 (stereo unspecified)
not listed: CP194 | CP203 | CP215
inactive: all other assays above

C[C@@H](CN(C)C)CN1c2ccccc2Sc2ccccc21
inactive: C2A | CP185 | CP192 | CP211 | CP215 | CP217

CN1CCN(C(c2ccccc2)c2ccccc2)CC1
not listed: CP194 | CP203 | CP215
inactive: all other assays above

Cc1ccc(O)c2ncccc12
not listed: CP194
inactive: all other assays above

Cc1c(C)n(Cc2ccccc2)c2ccc(C(=O)OCCN(C)C)cc12
not listed: CP201 | CP215
inactive: all other assays above

CCCCOc1cc(C(=O)NCCN(CC)CC)c2ccccc2n1
not listed: CP191
inactive: all other assays above

C=C(CC)C(=O)c1ccc(OCC(=O)O)c(Cl)c1Cl
inactive: CP192 | CP201 | CP217

c1ccc(-c2ccc(C(c3ccccc3)n3ccnc3)cc2)cc1 (stereo unspecified)
active: CP185 10 µM | CP191 11.2 µM | CP192 10.7 µM | CP203 15.1 µM | CP211 19 µM | CP215 15.1 µM | CP217 8.91 µM

O=C1OCCN1/N=C/c1ccc([N+](=O)[O-])o1
inactive: C2A | CP192 | CP194

CCN(CC)CCOc1ccc(C(O)(Cc2ccc(Cl)cc2)c2ccc(C)cc2)cc1 (stereo unspecified)
active: CP215 13.5 µM

CC1=C(C(=O)OC(C)C)C(c2cccc([N+](=O)[O-])c2)C(C(=O)OC2CN(C(c3ccccc3)c3ccccc3)C2)=C(N)N1 (stereo unspecified)
active: CP185 10 µM | CP191 7.08 µM | CP192 7.57 µM | CP194 6.75 µM | CP201 7.57 µM | CP203 12 µM | CP211 6.75 µM | CP215 7.57 µM | CP217 6.31 µM

CCOC(=O)/C=C(C)/C=C/C=C(C)/C=C/c1c(C)cc(OC)c(C)c1C
inactive: CP192 | CP194 | CP201 | CP211 | CP215

CC(=O)N/N=C/c1ccc([N+](=O)[O-])o1
inactive: CP192 | CP194 | CP201 | CP215

COc1cc2c(cc1OC)C(=O)C(CC1CCN(Cc3ccccc3)CC1)C2 (stereo unspecified)
active: CP191 8.91 µM
not listed: C2A | CP185 | CP217
inactive: all other assays above

OC(CCN1CCCCC1)(c1ccccc1)c1ccccc1
inactive: CP201 | CP211
active: CP203 16.9 µM

CO/N=C1\CN(c2nc3c(cc2F)c(=O)c(C(=O)O)cn3C2CC2)CC1CN (stereo unspecified)
active: CP191 8.91 µM

CN(C)CCOc1ccccc1Cc1ccccc1
inactive: CP192 | CP201

CCN(CCCc1ccccc1)CCCc1ccccc1
inactive: C2A | CP191 | CP192 | CP201 | CP217

CC(C)=CCC1C(=O)N(c2ccccc2)N(c2ccccc2)C1=O
active: CP215 13.5 µM
inactive: C2A | CP201

CN(C)C(=S)SC(=S)N(C)C
active: CP192 7.57 µM

CN=C(NC#N)Nc1ccc(C2=NNC(=O)CC2C)cc1 (stereo unspecified)
inactive: CP192 | CP194 | CP201 | CP203 | CP211 | CP215

CCCCCCCCCCOCC(O)CN (stereo unspecified)
inactive: C2A | CP191 | CP201 | CP215

O=C(N/N=C/c1ccccc1O)c1ccncc1
active: C2A 11.2 µM | CP217 8.91 µM

CC(C)NC[C@@H](O)COc1cccc2ccccc12
inactive: C2A | CP192 | CP201 | CP211

c1ccc(CNCCNCc2ccccc2)cc1
inactive: CP191 | CP192 | CP201

NC(CS)C(=O)O (stereo unspecified)
inactive: CP185 | CP192 | CP201 | CP211
active: CP191 10 µM

CNCCC=C1c2ccccc2CCc2ccccc21
active: CP203 7.57 µM

CCCCCCCCCCCCCCNCCO
inactive: CP192 | CP194 | CP201 | CP211 | CP217

CC(C)N=C(N)/N=C(\N)Nc1ccc(Cl)cc1
active: CP191 1 µM
inactive: C2A | CP192

CCCCc1nc(Cl)c(CO)n1Cc1ccc(-c2ccccc2-c2nn[nH]n2)cc1
active: CP211 6.75 µM | CP217 12.6 µM

COc1cc(-c2ccc(=O)[nH]n2)ccc1OC(F)F
inactive: C2A | CP201 | CP217

CN(C)CC/C=C1\c2ccccc2Sc2ccc(Cl)cc21
inactive: CP192 | CP201

CCN(CC)CCNC(=O)COc1ccc(Cl)cc1
inactive: C2A | CP191 | CP192 | CP201 | CP211 | CP215

COC(=O)[C@H]1[C@H]2C[C@H]3c4[nH]c5ccccc5c4CCN3C[C@H]2CC[C@@H]1O
inactive: CP192 | CP194 | CP201 | CP203 | CP211 | CP215

Oc1ccc(O)cc1
active: CP203 15.1 µM
inactive: CP185 | CP191 | CP201

CN1CCN(CCCN2c3ccccc3Sc3ccc(S(=O)(=O)N(C)C)cc32)CC1
active: CP191 3.98 µM | CP217 3.98 µM
inactive: CP185 | CP192 | CP194 | CP201 | CP211

CCCCCCCCCCCCCCCC[N+](C)(C)CCN(Cc1ccc(OC)cc1)c1ncccn1
active: CP191 0.794 µM
not listed: C2A | CP185 | CP217
inactive: all other assays above

CCCOC(C(=O)OC1CCN(C)CC1)(c1ccccc1)c1ccccc1
inactive: CP192 | CP201 | CP203

CCOC(=O)COc1ccc2c(C)c(CCN(CC)CC)c(=O)oc2c1Cl
not listed: C2A | CP191
inactive: all other assays above

O=C(CCCN1CCC(O)(c2ccc(Br)cc2)CC1)c1ccc(F)cc1
inactive: CP201 | CP211

O=C1[C@H]2CCCC[C@H]2C(=O)N1CCCCN1CCN(c2nsc3ccccc23)CC1
not listed: C2A | CP191
inactive: all other assays above
